“And” between values parts separate entries of the source, which are not always exact repeats. Identical values can stand only once. Screen size: about 350,000 compounds; about 2,100 (0.6%) were called active. Not shown: some 1% with an inconclusive outcome. This is one part of a sample in which actives are shown more often than they occur.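 The calls were made as follows: active = activity change of -60% or lower, but not beyond a set lower limit; inconclusive = change between -60% and -40%, or beyond the set limit; inactive = change above -40%.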 A structure can be active in one record and inactive in another.
target: Relaxin receptor 1 (Homo sapiens) (UniProt Q9HBX9); experiment: qHTS Assay for Antagonists of the Relaxin Receptor RXFP1; settings: HEK293-RXFP1, relaxin-stimulated cAMP HTRF, 30 min; at 57.5 µM; stronger effect = lower value
Sequence (Q9HBX9 whole entry, looked up): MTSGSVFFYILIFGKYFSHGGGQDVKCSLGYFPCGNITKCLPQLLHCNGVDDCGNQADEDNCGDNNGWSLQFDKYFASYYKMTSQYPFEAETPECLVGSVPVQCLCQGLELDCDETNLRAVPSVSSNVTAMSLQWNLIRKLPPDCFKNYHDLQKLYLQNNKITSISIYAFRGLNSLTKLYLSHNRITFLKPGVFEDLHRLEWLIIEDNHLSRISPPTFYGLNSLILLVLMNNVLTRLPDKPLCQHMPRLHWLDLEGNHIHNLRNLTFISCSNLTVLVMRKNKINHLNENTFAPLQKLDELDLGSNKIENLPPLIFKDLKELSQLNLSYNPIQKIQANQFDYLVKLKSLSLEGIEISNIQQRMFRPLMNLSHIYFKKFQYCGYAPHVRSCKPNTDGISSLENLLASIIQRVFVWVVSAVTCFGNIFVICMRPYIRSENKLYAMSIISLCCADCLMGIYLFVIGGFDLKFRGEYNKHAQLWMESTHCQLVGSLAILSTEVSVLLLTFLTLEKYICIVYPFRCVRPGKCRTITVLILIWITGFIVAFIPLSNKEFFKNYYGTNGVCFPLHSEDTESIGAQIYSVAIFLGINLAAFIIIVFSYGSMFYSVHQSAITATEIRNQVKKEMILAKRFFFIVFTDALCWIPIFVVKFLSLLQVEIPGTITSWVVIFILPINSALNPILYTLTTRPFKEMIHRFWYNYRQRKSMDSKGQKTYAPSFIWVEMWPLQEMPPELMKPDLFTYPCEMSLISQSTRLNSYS
% is scaled to controls: 0 for no effect and ±100 for the full control effect.

Structure (SMILES) | activity change, negative = inhibition
Cc1cccc(N2CCN(C3=C(c4ccccc4)C(=O)c4ccccc43)CC2)c1C | -0.811% (inactive)
O=C(OCC(O)C(O)COC(=O)c1ccccc1)c1ccccc1 (centres undefined) | -12.8% (inactive)
Cc1cc(C)cc(NC(=O)CSc2nc3nccnc3c(=O)n2CCc2c[nH]c3ccccc23)c1 | 4.86% (inactive)
CCOCC(=O)NCc1ccc2c(c1)cc(C)n2C | -74.1% (active)
CCOc1ccc(N2CC(c3nc4ccccc4n3CCOc3ccc(OC)cc3)CC2=O)cc1 (centres undefined) | -13% (inactive)
COc1ccc(N2CCN(C(=O)CSCc3nc(-c4ccccc4Cl)oc3C)CC2)cc1 | -64.6% (active)
CC(C)c1ccc(NC(=O)c2ccc3c(O)c(S(=O)(=O)c4ccccc4)c(=O)[nH]c3c2)cc1 | -14% (inactive)
Cc1ccc(-n2nc(CO)c(C(=O)NCCc3ccccc3)n2)cc1 | -19.5% (inactive)
Cc1nnnn1/C(=C\c1ccccc1)C(=O)OCC(=O)N1CC2(C)CC1CC(C)(C)C2 (centres undefined) | -62.1% (active)
O=C(CN1CCOCC1)Nc1cccc([N+](=O)[O-])c1 | -13.2% (inactive)
CCn1c(C)c(C)c2cc(C(=O)NCCc3cc(OC)ccc3OC)ccc21 | -30.2% (inactive)
Cc1nnc(N/N=C/c2ccccn2)[nH]c1=O | 5.71% (inactive)
O=C(COC(=O)c1ccc(Oc2ccccc2)cc1)Nc1nnc(-c2ccccc2)o1 | -76.2% (active)
CCn1cc(C(=O)N2CCN(c3cc(Cl)ccc3C)CC2)c(=O)c2cc(S(=O)(=O)N3CCCC3)ccc21 | -1.04% (inactive)
CCOc1ccc(N(C(=O)c2snc(C(N)=O)c2N)C(C(=O)NCC2CCCO2)c2c[nH]c3ccccc23)cc1 (centres undefined) | -6.04% (inactive)
CN(C)c1cccc(C(=O)Nc2nc3ccc(S(=O)(=O)NC(C)(C)C)cc3s2)c1 | 1.26% (inactive)
CCOc1ccccc1C(=O)Nc1ccc(S(=O)(=O)N2CCCCC2c2cccnc2)cc1 (centres undefined) | -12.4% (inactive)
N#CCSc1nc2c(c(=O)n1Cc1ccccc1)C1(CCCC1)Cc1ccccc1-2 | -9.93% (inactive)
CCOc1ccc(C(NC(=O)c2cc(OC)c(OC)c(OC)c2)c2cc(Cl)c3cccnc3c2O)cc1 (centres undefined) | -12.8% (inactive)
CC(C)N(C(=O)CSc1nnc(NC2CC2)s1)c1ccccc1 | -4.86% (inactive)
O=C(N/N=C\C1CC=CCC1)c1ccc(Br)o1 (centres undefined) | 0.253% (inactive)
Cn1c(SCC(=O)N2CCCc3ccccc32)ncc(C(=O)Nc2ccc(F)cc2)c1=O | -2.51% (inactive)
O=C(CCl)Nc1ccc(Sc2ccc(NC(=O)CCl)cc2)cc1 | -96.8% (active)
O=C(CSc1nccn1-c1ccc(F)cc1)Nc1cccc2ccccc12 | 1.1% (inactive)
Cc1ccc(Cl)cc1N1CCN(C(=O)c2cccn3c(=O)c4cc(Cl)ccc4nc23)CC1 | 3.52% (inactive)
CCOc1ccccc1NC(=O)c1ccc2c(c1)CCN2S(=O)(=O)c1ccc(C)cc1 | 1.03% (inactive)
COc1ccc(N2CCN(C(=O)CCSCc3ccccc3F)CC2)cc1 | -7.15% (inactive)

Structure (SMILES) | activity change, negative = inhibition
C[C@@H]1CCC[C@H](C)N1CCCC(O)(c1ccccc1)c1ccccn1 (some centres undefined) | 5.21% (inactive)
O=C(N/N=C\c1cc2c(cc1Cl)OCO2)c1ccc(Br)s1 | 5.05% (inactive)
CC1(C)CC(=O)C=C(N2CCOCC2)C1 | -12.6% (inactive)
CCOc1ccc(-c2cc3c(=O)n(CC(=O)NCc4ccc(OC)cc4)ccn3n2)cc1 | 4.95% (inactive)
CC(C)c1ccc(OCC(=O)N(Cc2ccc(N(C)C)cc2)C2CCS(=O)(=O)C2)cc1 (centres undefined) | -31.5% (inactive)
Clc1ccc(CSc2nncn3c2cc2occc23)cc1 | -27.8% (inactive)
CCCN1CCc2nc(N3CCN(C)CC3)ncc2C1 | 3.24% (inactive)
O=C(CSc1ccc([N+](=O)[O-])cn1)Nc1ccc(N2CCOCC2)cc1 | -66.8% (active)
CCOc1ccc(NS(=O)(=O)c2ccc(N)cc2)nn1 | 9.63% (inactive)
CCc1nc2ccc(C(=O)N3CCN(c4cc(Cl)ccc4C)CC3)cc2nc1CC | -64.4% (active)
Cc1ccc(Nc2c(-c3ccc(N(C)C)cc3)nc3nc[nH]n23)cc1 | -4.77% (inactive)
Cc1sc(C2C(C#N)=C(N)N(c3cccc(Cl)c3)C3=C2C(=O)CCC3)cc1CN1CCOCC1 (centres undefined) | -18.6% (inactive)
CC(C)Cn1c(=O)c2ccccc2n2c(CCC(=O)NCc3ccccn3)nnc12 | 1.58% (inactive)
O=C(Nc1cccc(Cl)c1)c1csnn1 | -3.98% (inactive)
Cc1c(Cl)cccc1-c1ccc(CNCCCSc2nnnn2C)o1 | -6.68% (inactive)
NNc1nc2c(Cl)cccc2s1 | -80.1% (active)
Cc1ccc(C)c(Cn2c(C(=O)O)c(CNCc3cccs3)c3ccccc32)c1 | -81.9% (active)
COc1ccc(-c2nc(CCNC(=O)c3ccc(Br)o3)cs2)cc1 | -32.7% (inactive) and -89.7% (active)
O=C(NCc1cccnc1)c1cn(-c2ccccc2)nc1-c1cccs1 | -17.9% (inactive)
CC(=O)N/N=C(\C)c1ccc(Br)cc1Br | 3.93% (inactive)
Cc1cc(C)c2oc(C(=O)Nc3ccc(S(=O)(=O)N(C)c4ccccc4)cc3)cc(=O)c2c1 | -2.14% (inactive)
CCOC(=O)c1c(NC(C)=O)c2c3c(sc2n1Cc1c(C)cc(C)cc1C)CCCC3 | -73.1% (active)
Cc1cccc(CS(=O)(=O)c2ncc(Cl)c(C(=O)Nc3ccc(F)cc3)n2)c1 | -95.9% (active)
COc1ccc(CCNC(=O)c2c3c(nc4ccccc24)C(=O)N(C2CCCCC2)C3)cc1OC | -34% (inactive)
O=C(Nc1nnc(S(=O)(=O)N2CCCc3ccccc32)s1)c1cccc(F)c1 | -23.2% (inactive)
CCN1CCN(c2ncnc3c2cnn3-c2ccc(C)c(C)c2)CC1 | -9.99% (inactive)
Cc1ccc(-n2nc(C)c(/C=N/NC(=O)c3cccs3)c2Cl)cc1 | -17.6% (inactive)

Reference: PubChem BioAssay AID1259400 (National Center for Advancing Translational Sciences (NCATS), 2018)
